DT40 TDP1 CPT – DT40-hTDP1 cell growth loss with CPT; 420,000 compounds, 12% hits; Potency, µM (series often up to 46.2 µM), usual class: inhibitors; chicken DT40 Tdp1-/-;hTDP1 cells + 20 nM CPT, ATP luminescence, 48 h; note: nearly all actives have a fitted effect of over 55% in size
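Cell growth measured by CellTiter-Glo luminescence after a minimum 48 h, 37 C compound exposure with 20 nM CPT in Tdp1-knockout DT40 cells stably expressing hTDP1, seeded 400/well; qHTS titration format.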
HT1080 IDH1KD tx – kills HT-1080 cells with IDH1 knockdown. HT-1080 IDH1 knockdown viability, ATP luminescence, 48 h. Potency, µM (titrated, usually from 46.1 µM), most hits filed as cytotoxic. 360,000 compounds, 2% hits. AID 686971
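Luminescent ATP read-out (CellTiter-Glo, 10 min at room temperature) after 48 h compound exposure at 37 °C gave viability of IDH1-knockdown HT-1080 cells. Activity was normalised to DMSO and cell-free wells, then fitted as concentration-response curves.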
HT1080NT lethal – kills 2HG-producing HT-1080-NT fibrosarcoma cells; HT-1080-NT fibrosarcoma viability, CellTiter-Glo ATP luminescence, 48 h; Potency, µM (titrated, usually from 46.1 µM), most hits filed as cytotoxic; 360,000 compounds, 1.6% hits; AID 686970;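 note: NT is the 2HG producing partner of a matched IDH1 knockdown line; nearly all actives have a fitted effect of over 55% in size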
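Compounds were tested in concentration-response format on HT-1080-NT cells for 48 hours at 37 degrees C. Cell viability came from CellTiter-Glo luminescence; curves were classified by r2, response magnitude and activity.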
DT40 TDP1 no CPT – qHTS for Inhibitors of human tyrosyl-DNA phosphodiesterase 1 (TDP1): qHTS in cells in absence of CPT | DT40 Tdp1-/- hTDP1 cells, no CPT, ATP luminescence, 48 h | Potency, µM (top dose mostly 46.2 µM), hits mostly inhibitors | 420,000 compounds, 15% hits; note: nearly all actives have a fitted effect of over 55% in size
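Camptothecin absent (DMSO only). Human TDP1-complemented DT40 knockout cells, 400 cells/well, 37 °C for minimum 48 hr; ATP measured via CellTiter-Glo, 30 min dark incubation, luminescence.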
12-LOX inh – inhibitors of human 12S-lipoxygenase ALOX12 | P18054 | purified 12hLO, xylenol orange hydroperoxide absorbance | Potency, µM (series often up to 108 µM), most hits filed as inhibitors | 580,000 compounds, 1.1% hits | AID 1671190
Target sequence (P18054 whole entry, looked up): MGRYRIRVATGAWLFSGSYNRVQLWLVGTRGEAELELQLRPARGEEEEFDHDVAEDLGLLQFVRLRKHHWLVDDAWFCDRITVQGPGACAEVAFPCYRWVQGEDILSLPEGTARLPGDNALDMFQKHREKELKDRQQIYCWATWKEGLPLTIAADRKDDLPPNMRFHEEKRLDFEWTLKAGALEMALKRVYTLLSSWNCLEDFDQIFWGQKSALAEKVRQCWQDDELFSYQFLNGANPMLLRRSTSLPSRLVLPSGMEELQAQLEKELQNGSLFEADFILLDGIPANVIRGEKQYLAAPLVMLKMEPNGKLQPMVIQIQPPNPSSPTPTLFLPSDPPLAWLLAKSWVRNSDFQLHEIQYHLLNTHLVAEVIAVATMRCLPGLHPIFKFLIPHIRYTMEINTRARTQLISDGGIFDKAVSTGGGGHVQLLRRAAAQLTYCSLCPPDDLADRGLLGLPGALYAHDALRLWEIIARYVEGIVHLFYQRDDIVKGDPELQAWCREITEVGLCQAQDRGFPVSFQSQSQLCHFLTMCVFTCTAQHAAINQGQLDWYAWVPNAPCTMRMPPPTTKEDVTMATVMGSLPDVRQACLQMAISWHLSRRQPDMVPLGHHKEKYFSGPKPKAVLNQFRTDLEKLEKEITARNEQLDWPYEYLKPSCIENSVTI
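Purified human 12hLO (150 nM final) in 25 mM Hepes, 0.01% Triton X-100, pH 7.0 was preincubated 15 min at room temperature with compound. Then 40 uM arachidonic acid was added, 30 min. Hydroperoxide was read by Fe-XO absorbance ratio 573/405 nm.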
IL-1B inflam inh – inflammasome signaling inhibition, IL-1 beta readout; activity change, % at 57.5 µM; 360,000 compounds, 4.7% hits; THP-1 LPS/ATP IL-1B secretion, AlphaLISA, 16 h; active compounds read low; AID 743279; in the data active = activity change below about -50%; inconclusive = mostly about -30% to -49%
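THP-1 cells pretreated 1 hr with compounds (up to 57.5 uM final), then stimulated with LPS (250 ng/mL final) plus ATP (1.25 mM final); secreted IL-1B measured by AlphaLISA after 16 hr, decreased signal indicating inhibition.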
Each line names hits and unclear results; the compound was inactive in the other large screens. This is one part of a sample in which hits are shown more often than they occur. Unless noted, calls come from the whole dose curve; as a rule, active = well fitted curve in the direction sought with a large enough effect; inconclusive = small, poorly fitted or top-dose-only effect, or another doubt; inactive = no such curve, though single readings can be large; an effect the other way counts as inactive or inconclusive.

COc1cc(/C=N/N2CCCCC2)cc(OC)c1O	DT40 TDP1 CPT 18.4µM, DT40 TDP1 no CPT 18.4µM, 12-LOX inh inconclusive
Cc1cc(NC(=O)COc2cccc(Oc3ccccc3)c2)no1	DT40 TDP1 CPT 13µM, HT1080 IDH1KD tx inconclusive, HT1080NT lethal inconclusive, DT40 TDP1 no CPT inconclusive
CCc1ccc(NC(=O)CCC(=O)N2CCSc3ccccc32)cc1	DT40 TDP1 CPT 20.6µM, DT40 TDP1 no CPT inconclusive
O=c1[nH]c(=O)n(CC2CCCO2)c2nccc(-c3ccc(-c4ccccc4)cc3)c12 (centres undefined)	none (no result: DT40 TDP1 CPT, HT1080 IDH1KD tx, HT1080NT lethal, DT40 TDP1 no CPT, IL-1B inflam inh)
CC1(COc2cccnc2)COc2ccc(C(=O)NCc3ccc4c(c3)OCO4)cc2N1 (centres undefined)	none (no result: DT40 TDP1 CPT, HT1080 IDH1KD tx, HT1080NT lethal, DT40 TDP1 no CPT, IL-1B inflam inh)
O=C(COC(=O)c1ccc(OC(F)(F)F)cc1)Nc1ncccn1	DT40 TDP1 CPT 21µM
CCOC(=O)C1(CCOc2ccccc2)CCN(Cc2ccc3nonc3c2)CC1	DT40 TDP1 CPT inconclusive, DT40 TDP1 no CPT 21µM
CC/C(=N\Nc1ccnc2cc(Cl)ccc12)c1ccc(O)cc1	DT40 TDP1 CPT inconclusive, HT1080 IDH1KD tx 16µM, HT1080NT lethal 18µM, DT40 TDP1 no CPT inconclusive, 12-LOX inh inconclusive
COc1cc2[nH]c(=S)nc(NCc3ccc(C)cc3)c2cc1OC	DT40 TDP1 CPT inconclusive, DT40 TDP1 no CPT 23µM
CCOC(=O)c1c(-c2cccs2)csc1NC(=O)CN(CC)CC	DT40 TDP1 CPT inconclusive, DT40 TDP1 no CPT inconclusive
O=C(CN1CCN(S(=O)(=O)c2ccc(Cl)cc2)CC1)Nc1ccc2c(c1)OCCO2	DT40 TDP1 CPT inconclusive, DT40 TDP1 no CPT 15µM
NC(N)=N/N=C/c1ccc(Cl)cc1Cl	DT40 TDP1 CPT 16.4µM, HT1080 IDH1KD tx 16.4µM, HT1080NT lethal inconclusive, DT40 TDP1 no CPT 23.1µM, IL-1B inflam inh -99.3
CCN1C/C(=C/c2ccc(N3CCOCC3)cc2)C(=O)/C(=C/c2ccc(N3CCOCC3)cc2)C1	DT40 TDP1 CPT inconclusive, HT1080 IDH1KD tx 20.6µM, HT1080NT lethal inconclusive, DT40 TDP1 no CPT inconclusive, IL-1B inflam inh -103.4
O=C(Nc1ccc(F)cc1)c1nc2ccccc2nc1N1CCOCC1	none (no result: DT40 TDP1 CPT, HT1080 IDH1KD tx, HT1080NT lethal, DT40 TDP1 no CPT, IL-1B inflam inh)
C[n+]1c(/C=C/c2ccc(F)cc2)ccc2ccccc21	DT40 TDP1 CPT 3.5µM, DT40 TDP1 no CPT 2.5µM (no result: HT1080 IDH1KD tx, HT1080NT lethal, 12-LOX inh, IL-1B inflam inh)
c1coc(CNc2ncnc3c2[nH]c2ccccc23)c1	DT40 TDP1 CPT 13µM, DT40 TDP1 no CPT 14µM (no result: HT1080 IDH1KD tx, HT1080NT lethal, 12-LOX inh, IL-1B inflam inh)
CCCC(=O)N1CCC(N2C(=O)C3(CCCCC3)C2c2ccccc2)CC1 (centres undefined)	none (no result: DT40 TDP1 CPT, HT1080 IDH1KD tx, HT1080NT lethal, DT40 TDP1 no CPT, IL-1B inflam inh)
Oc1ccc(/C=N/Nc2ccnc3cc(Cl)ccc23)cc1O	DT40 TDP1 CPT 13µM, HT1080 IDH1KD tx inconclusive, HT1080NT lethal inconclusive, DT40 TDP1 no CPT 13µM, 12-LOX inh inconclusive
Fc1ccc(N=Cc2ccc3ncccc3c2)c(Cl)c1	none (no result: DT40 TDP1 CPT, HT1080 IDH1KD tx, HT1080NT lethal, DT40 TDP1 no CPT, IL-1B inflam inh)
Cc1ccc(NS(=O)(=O)c2ccc(Br)cc2)nc1	none
COc1cccc(C(=O)NC2CCCc3c2cnn3-c2cc(C)cc(C)c2)c1 (centres undefined)	DT40 TDP1 CPT inconclusive, DT40 TDP1 no CPT inconclusive, IL-1B inflam inh -57.6
COc1ccc(CNC(=O)N2C[C@@H](Oc3ccccc3)C[C@@H]2C(=O)N2CCOCC2)cc1	none (no result: DT40 TDP1 CPT, HT1080 IDH1KD tx, HT1080NT lethal, DT40 TDP1 no CPT, IL-1B inflam inh)
O=C(Cc1ccc(S(=O)(=O)N2CCCCC2)cc1)NCc1ccc(Cl)cc1	DT40 TDP1 CPT 29.1µM
CCc1noc(-c2cn(C3CCN(C(=O)c4sccc4C)C3)nn2)n1 (centres undefined)	12-LOX inh 45µM (no result: DT40 TDP1 CPT, HT1080 IDH1KD tx, HT1080NT lethal, DT40 TDP1 no CPT, IL-1B inflam inh)
COc1ccc(NC(=O)c2ccc3c(c2)OCCN(Cc2ncccn2)C3)cc1F	none (no result: DT40 TDP1 CPT, HT1080 IDH1KD tx, HT1080NT lethal, DT40 TDP1 no CPT, IL-1B inflam inh)
CCCCCC(=O)N1C[C@H](O)[C@@H](n2cc(-c3ccc(F)cc3)nn2)C[C@@H]1c1ccc(OC)cc1	DT40 TDP1 CPT inconclusive, DT40 TDP1 no CPT inconclusive, 12-LOX inh inconclusive, IL-1B inflam inh inconclusive
CC(=O)N(C)c1ccc(NC(=S)Nc2ccccc2)cc1	none
COc1cccc(CC(=O)NC2CCN(C(=O)N3CC4CC(C3)[C@H]3CCCC(=O)N3C4)CC2)c1 (some centres undefined)	none (no result: DT40 TDP1 CPT, HT1080 IDH1KD tx, HT1080NT lethal, DT40 TDP1 no CPT, IL-1B inflam inh)

Screening data: PubChem BioAssay, National Center for Advancing Translational Sciences (NCATS)
